Laboratory results published in PubChem BioAssay AID1159580 (chemical genetic matrix, 2015).
Out of some 5,500 compounds screened, about 2,000 (36%) were called active. Another 18% or so got no clear call; they are omitted. Cut-off read from the data, not from the text of the source: active = normalized growth mostly below about 0.91 (no sharp cut-off); inconclusive = no clear call, values can overlap the other calls; inactive = mostly above about 0.92. The list shows a part of the results.

Experiment: chemical genetic growth profiling, strain panel (AID 1159580);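 note: tested at 20 µM; growth read once vehicle control cultures reached saturation at 30 °C; 1 = growth at the plate median or of vehicle wells; lower values mean less growth of the strain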
Conditions: growth OD

Measured: normalized growth

O=C(O)COc1cc(Cl)c(Cl)cc1Cl
inactive: S. cerevisiae deletion strains, locus YJR075W, strain HOC1, active compounds read low 1.01 | S. cerevisiae deletion strains, locus YKL009W, strain mrt4, active compounds read low 1.05 | S. cerevisiae deletion strains, locus YKL068W, active compounds read low 1.01 | S. cerevisiae deletion strains, locus YKL085W, strain MDH1 (second series), active compounds read low 1.01 | S. cerevisiae deletion strains, locus YKL085W, strain MDH1, active compounds read low 1.01 | S. cerevisiae deletion strains, locus YKL160W, strain elf1, active compounds read low 1 | S. cerevisiae deletion strains, locus YKL190W, strain CNB1, active compounds read low 0.995 | S. cerevisiae deletion strains, locus YKR001C, strain vps1, active compounds read low 1.04 | S. cerevisiae deletion strains, locus YKR026C, strain gcn3, active compounds read low 1 | S. cerevisiae deletion strains, locus YKR091W, strain srl3, active compounds read low 1 | S. cerevisiae deletion strains, locus YLL001W, strain dnm1, active compounds read low 1.01 | S. cerevisiae deletion strains, locus YLL026W, active compounds read low 0.998 | S. cerevisiae deletion strains, locus YLL041C, strain sdh2, active compounds read low 1 | S. cerevisiae deletion strains, locus YLR027C, strain aat2, active compounds read low 1 | S. cerevisiae deletion strains, locus YLR039C, strain RIC1, active compounds read low 1.06 | S. cerevisiae deletion strains, locus YLR058C, strain SHM2, active compounds read low 1.01 | S. cerevisiae deletion strains, locus YLR102C, strain apc9, active compounds read low 1.02 | S. cerevisiae deletion strains, locus YLR113W, strain HOG1, active compounds read low 0.963 | S. cerevisiae deletion strains, locus YLR221C, strain rsa3, active compounds read low 1 | S. cerevisiae deletion strains, locus YLR258W, strain gsy2, active compounds read low 1.01 | S. cerevisiae deletion strains, locus YLR262C, strain YPT6 (second series), active compounds read low 1.01 | S. cerevisiae deletion strains, locus YLR262C, strain YPT6, active compounds read low 1.07 | S. cerevisiae deletion strains, locus YLR268W, strain sec22, active compounds read low 1.02 | S. cerevisiae deletion strains, locus YLR320W, strain mms22, active compounds read low 0.994 | S. cerevisiae deletion strains, locus YLR330W, strain CHS5, active compounds read low 1.01 | S. cerevisiae deletion strains, locus YLR342W, strain FKS1 (second series), active compounds read low 1.02 | S. cerevisiae deletion strains, locus YLR342W, strain FKS1, active compounds read low 0.999 | S. cerevisiae deletion strains, locus YLR357W, strain rsc2, active compounds read low 0.964 | S. cerevisiae deletion strains, locus YLR370C, strain arc18, active compounds read low 1 | S. cerevisiae deletion strains, locus YLR371W, strain rom2, active compounds read low 1.02 | S. cerevisiae deletion strains, locus YLR384C, strain iki3, active compounds read low 1 | S. cerevisiae deletion strains, locus YLR418C, strain cdc73, active compounds read low 1.04 | S. cerevisiae deletion strains, locus YML016C, strain PPZ1, active compounds read low 1.01 | S. cerevisiae deletion strains, locus YML032C, strain rad52, active compounds read low 1.02 | S. cerevisiae deletion strains, locus YML120C, strain ndi1, active compounds read low 0.999 | S. cerevisiae deletion strains, locus YML124C, strain tub3, active compounds read low 1.02 | S. cerevisiae deletion strains, locus YMR058W, strain fet3, active compounds read low 1 | S. cerevisiae deletion strains, locus YMR078C, strain ctf18, active compounds read low 1.03 | S. cerevisiae deletion strains, locus YMR125W, strain sto1, active compounds read low 0.994 | S. cerevisiae deletion strains, locus YMR129W, active compounds read low 1.01 | S. cerevisiae deletion strains, locus YMR205C, strain PFK2, active compounds read low 0.992 | S. cerevisiae deletion strains, locus YMR223W, strain ubp8, active compounds read low 1.02 | S. cerevisiae deletion strains, locus YMR231W, strain pep5, active compounds read low 1.01 | S. cerevisiae deletion strains, locus YMR263W, strain SAP30, active compounds read low 1.01 | S. cerevisiae deletion strains, locus YMR307W, strain GAS1, active compounds read low 1.02 | S. cerevisiae deletion strains, locus YNL067W, strain RPL9B, active compounds read low 1.01 | S. cerevisiae deletion strains, locus YNL071W, strain lat1, active compounds read low 0.994 | S. cerevisiae deletion strains, locus YNL128W, strain TEP1, active compounds read low 1.02 | S. cerevisiae deletion strains, locus YNL153C, strain GIM3, active compounds read low 1 | S. cerevisiae deletion strains, locus YNL183C, strain NPR1, active compounds read low 0.953 | S. cerevisiae deletion strains, locus YNL209W, strain ssb2, active compounds read low 1 | S. cerevisiae deletion strains, locus YNL233W, strain BNI4, active compounds read low 1.01 | S. cerevisiae deletion strains, locus YNL248C, strain rpa49, active compounds read low 0.992 | S. cerevisiae deletion strains, locus YNL250W, strain rad50, active compounds read low 1.03 | S. cerevisiae deletion strains, locus YNL271C, strain bni1, active compounds read low 1.02 | S. cerevisiae deletion strains, locus YNL298W, strain CLA4, active compounds read low 1.03 | S. cerevisiae deletion strains, locus YNL307C, strain MCK1, active compounds read low 1.03 | S. cerevisiae deletion strains, locus YNL322C, strain KRE1 (second series), active compounds read low 0.992 | S. cerevisiae deletion strains, locus YNL322C, strain KRE1, active compounds read low 1.01 | S. cerevisiae deletion strains, locus YNR049C, strain mso1, active compounds read low 0.988 | S. cerevisiae deletion strains, locus YNR052C, strain pop2, active compounds read low 1.01 | S. cerevisiae deletion strains, locus YOL006C, strain TOP1, active compounds read low 1.06 | S. cerevisiae deletion strains, locus YOL012C, strain htz1 1.75 | S. cerevisiae deletion strains, locus YOL147C, strain pex11, active compounds read low 1.02 | S. cerevisiae deletion strains, locus YOR001W, strain rrp6, active compounds read low 1 | S. cerevisiae deletion strains, locus YOR061W, strain CKA2, active compounds read low 1.01 | S. cerevisiae deletion strains, locus YOR069W, strain VPS5, active compounds read low 1.01 | S. cerevisiae deletion strains, locus YOR070C, strain gyp1, active compounds read low 0.991 | S. cerevisiae deletion strains, locus YOR080W, strain dia2, active compounds read low 0.988 | S. cerevisiae deletion strains, locus YOR083W, strain WHI5, active compounds read low 1.01 | S. cerevisiae deletion strains, locus YOR106W, strain vam3, active compounds read low 1.02 | S. cerevisiae deletion strains, locus YOR136W, strain idh2, active compounds read low 1.02 | S. cerevisiae deletion strains, locus YOR144C, strain elg1, active compounds read low 1.03 | S. cerevisiae deletion strains, locus YOR184W, strain ser1, active compounds read low 1.03 | S. cerevisiae deletion strains, locus YOR231W, strain MKK1, active compounds read low 1.01 | S. cerevisiae deletion strains, locus YOR265W, strain rbl2, active compounds read low 0.998 | S. cerevisiae deletion strains, locus YOR270C, strain vph1, active compounds read low 1.02 | S. cerevisiae deletion strains, locus YOR290C, strain snf2, active compounds read low 1.02 | S. cerevisiae deletion strains, locus YOR316C, strain cot1, active compounds read low 1.01 | S. cerevisiae deletion strains, locus YPL051W, strain arl3, active compounds read low 0.999 | S. cerevisiae deletion strains, locus YPL055C, strain LGE1, active compounds read low 1.03 | S. cerevisiae deletion strains, locus YPL078C, strain atp4, active compounds read low 1 | S. cerevisiae deletion strains, locus YPL106C, strain sse1, active compounds read low 0.973 | S. cerevisiae deletion strains, locus YPL240C, strain hsp82, active compounds read low 1 | S. cerevisiae deletion strains, locus YPL241C, strain CIN2, active compounds read low 1.01 | S. cerevisiae deletion strains, locus YPL256C, strain CLN2, active compounds read low 1.04 | S. cerevisiae deletion strains, locus YPR119W, strain clb2, active compounds read low 1.02 | S. cerevisiae deletion strains, locus YPR141C, strain kar3, active compounds read low 1.03 | S. cerevisiae deletion strains, locus YPR163C, strain tif3, active compounds read low 1.02 | S. cerevisiae deletion strains, locus YPR167C, strain met16, active compounds read low 1.02 | S. cerevisiae deletion strains, strain wtn01, active compounds read low 1.02 | S. cerevisiae strains, strain wild type, active compounds read low 1.01
